PubChem BioAssay (Tox21)
Results filed as inconclusive are left out. A call without a number means that no potency is given here. Active and inactive are the calls of the source. Calls come from the whole dose curve; as a rule, active = well fitted cell-killing curve with a large enough effect in the repeat runs; inconclusive = weak or mixed curves; inactive = flat fitted curve, though single readings scatter.

Assay: qHTS RealTime-Glo MT Cell Viability Assay in HepG2 cells - 16 hour (AID 1224885); note: nearly all actives have a fitted effect of over 50% in size
Conditions: RealTime-Glo luminescence; series mostly up to 76.8 µM
Source text: U.S. Tox21 Program National Center for Advancing Translational Sciences [NCATS] NIH Chemical Genomics Center [NCGC] U.S. Environmental Protection Agency [EPA] National Institutes of Environmental Health Sciences [NIEHS] National Toxicology Program [NTP] U.S. Food and Drug Administration [FDA] Tox21 Assay Overview: Measure of cell viability is critical in the cell-base assay. Analysis of cell viability is necessary for the characterization of cell responses to cytotoxic drugs and environmental stress. A RealTime-Glo MT Cell Viability Assay to monitor cell viability in real time of continues cell culture during 40 hours of compound treatment was used to screen Tox21 10K library compounds in HepG2 cells. The RealTime-Glo MT Cell Viability Assay is a nonlytic, homogeneous, bioluminescent method to measure cell viability in real time using a simple, plate-based method. The assay involves adding NanoLuc luciferase and a cell-permeant prosubstrate to cells in culture. Viable cells reduce the proprietary prosubstrate to generate a substrate for NanoLuc luciferase. This substrate diffuses from cells into the surrounding culture medium, where it is rapidly used by the NanoLuc Enzyme to produce a luminescent signal. The signal correlates with the number of viable cells, making the assay well suited for cytotoxicity studies.
Tox21 Assay Protocol Summary: The mixture of HepG2 cell suspension and reagents were dispensed at 600cells/6 ul/well in 1536-well tissue culture treated black solid bottom plates using a Multidrop dispenser. After the assay plates were incubated at a 37 C/5% CO2 incubator for 5 hours, 23 nL of compounds dissolved in DMSO, positive and negative controls was transferred to the assay plate by a pintool work station. The plates were incubated at 37 C for 40 hours. The luminescence intensity were measured at 0h, 8h, 16h, 24h, 32h and 40h time points using ViewLux plate reader during compound treatment.

| SMILES | Potency |
| --- | --- |
| O=C1CCCC(=O)C1 | inactive |
| Nc1c[n+](N2CCOCC2)no1 | inactive |
| CO[C@]12C[C@@H](COC(=O)c3cncc(Br)c3)CN(C)[C@@H]1Cc1cn(C)c3cccc2c13 | inactive |
| ClC(Cl)(Br)Br | inactive |
| FC(F)OC(Cl)C(F)(F)F (stereo not given) | inactive |
| CN1CCC(=C2c3ccccc3CC(=O)c3sccc32)CC1 | inactive |
| CN(C)CCCNCCCN(C)C | inactive |
| NS(=O)(=O)c1ccccc1Cl | inactive |
| N#Cc1ccc(C2CCCc3cncn32)cc1 (stereo not given) | inactive |
| CC(C)(O)C#CC(C)(C)O | inactive |
| CC/C=C\CC/C=C/CO | inactive |
| CCc1cccc2c(CCO)c[nH]c12 | inactive |
| C=CCCCCCCCCC=O | inactive |
| CCOC(=O)CC(C)=O | inactive |
| CCOC(=O)C(=O)OCC | inactive |
| Cc1c(O)cccc1O | inactive |
| C[C@H](NC(CCc1ccccc1)C(=O)O)C(=O)N1CCC[C@H]1C(=O)O (stereo not given in full) | inactive |
| CC(C)NCC(O)c1ccc(NS(C)(=O)=O)cc1 (stereo not given) | inactive |
| COc1cc(C(=O)N2CCCCCCC2)cc(OC)c1OC | inactive |
| NS(=O)(=O)c1cc(C(=O)O)cc(N2CCCC2)c1Oc1ccccc1 | inactive |

| SMILES | Potency |
| --- | --- |
| Nc1ccccc1S(=O)(=O)O | inactive |
| CCOC(=O)c1cccc(N)c1 | inactive |
| CCCCCCCCCCCC | inactive |
| COC(C)(C)CCCC(C)CC=O (stereo not given) | inactive |
| Nc1cc(=O)[nH]c(N)n1 | inactive |
| CC[N+](C)(C)c1cccc(O)c1 | inactive |
| COC(=O)c1cc(C(=O)OC)cc(S(=O)(=O)O)c1 | inactive |
| NC(CSCC(=O)O)C(=O)O (stereo not given) | inactive |
| CC1(C)C(O)C(C)(C)C1O (stereo not given) | inactive |
| O=[N+]([O-])c1ccc(F)cc1F | inactive |
| CC(=O)Nc1c(I)cc(I)c(C(=O)O)c1I | inactive |
| CC(=O)CC(C)C | inactive |
| OC1CCCCC1c1ccccc1 (stereo not given) | inactive |
| Cc1ccc(Cl)cc1Cl | inactive |
| CCCN1CCCC[C@H]1C(=O)Nc1c(C)cccc1C | inactive |
| CN1CC(=O)NC1=N | inactive |
| O=C(CCCN1CCC(O)(c2cccc(C(F)(F)F)c2)CC1)c1ccc(F)cc1 | inactive |
| Cc1cnc(NS(=O)(=O)c2ccc(N)cc2)nc1 | inactive |
| COCCCOCCCOC | inactive |
| CC1=CC(C)C(C=O)CC1 (stereo not given) | inactive |
